# Out of some 190,000 compounds screened, about 1,300 (0.68%) were called active. Cut-off read from the data, not from the text of the source: active = inhibition above about 50%; inactive = the rest. The sample as a whole holds a higher share of actives than the screen did.
# Target: Mannose-6-phosphate isomerase (Homo sapiens) (UniProt P34949)
# Assay: MPI inhibition at elevated mannose 6-phosphate – biochemical, fluorescence intensity, high mannose 6-phosphate, primary screen (AID 1220)
# Details: recombinant PMI enzyme, coupled fluorescence intensity; at 20 µM; active compounds read high
# Chain of Mannose-6-phosphate isomerase (Homo sapiens) (P34949 whole entry, looked up): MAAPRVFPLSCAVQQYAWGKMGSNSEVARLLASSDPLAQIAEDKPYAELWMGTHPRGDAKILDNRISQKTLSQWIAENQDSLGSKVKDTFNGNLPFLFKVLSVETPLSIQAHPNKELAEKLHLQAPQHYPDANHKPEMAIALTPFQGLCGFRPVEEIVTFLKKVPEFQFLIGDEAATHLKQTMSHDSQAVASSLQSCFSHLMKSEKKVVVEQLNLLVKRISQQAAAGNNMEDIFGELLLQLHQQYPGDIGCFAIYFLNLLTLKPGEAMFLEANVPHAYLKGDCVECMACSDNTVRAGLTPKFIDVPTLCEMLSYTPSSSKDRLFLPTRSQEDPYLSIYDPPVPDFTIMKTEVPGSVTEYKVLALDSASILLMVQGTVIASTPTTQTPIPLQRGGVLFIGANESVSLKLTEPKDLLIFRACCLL
row,SMILES,inhibition
1,CCOc1cc(N2CCOCC2)c(OCC)cc1NC(C)C(=O)N1CCN(CC)CC1 (stereo not given),57.1% (active)
2,COc1ccccc1/C=C/C1=NC(=C\C=C/c2ccccc2)/C(=O)O1,0.5% (inactive)
3,COc1ccc(C(=O)OCC(=O)c2ccc(C3CCCCC3)cc2)cc1,9.2% (inactive)
4,Nc1nc(SCC(=O)NCCO)nc2sc3c(c12)CCCC3,5.1% (inactive)
5,COC(=O)C1=C(C)N(C)C(=O)NC1c1cc2c(cc1[N+](=O)[O-])OCO2 (stereo not given),42.7% (inactive)
6,CC1(CC(=O)N/N=C/c2ccc(OCc3ccc(Cl)cc3Cl)cc2)OCCCO1,10.6% (inactive)
7,Cc1c(NC(=O)c2cc3ccccc3o2)c(=O)n(-c2ccccc2)n1C,-16.9% (inactive)
8,CCN(CC)C(=S)NC(=O)c1ccc(Cl)cc1Cl,0.2% (inactive)
9,COc1cccc(NC(=O)C2CCCCC2)c1,5.6% (inactive)
10,COc1ccccc1NCCC(=O)OCC(=O)Nc1ccc(Cl)cn1,50.3% (active)
11,N#CCCn1c(C2CCCCC2)nc2ccccc21,-2.5% (inactive)
12,Nc1nnc(N2CCc3ccccc32)s1,6.2% (inactive)
13,CCN1CCc2c(C#N)c(N3CCOCC3)nc(NCCO)c2C1,57.2% (active)
14,O=C1C(Cl)=C(NCC2CCCO2)C(=O)N1c1ccccc1 (stereo not given),2.7% (inactive)
15,Cn1cnnc1SC/C(O)=C(\C#N)c1nc2ccccc2[nH]1,0.7% (inactive)
16,Cc1ccc2nc(-c3ccccc3)c(CN3CCOCC3)n2c1,-1% (inactive)
17,O=C(Oc1cccc2cccnc12)c1ccc(N2C(=O)C3C4CCC(C4)C3C2=O)cc1 (stereo not given),50.5% (active)
18,CCN1CCN(Cc2nc3c(c(=O)n(C)c(=O)n3C)n2CCc2ccccc2)CC1,-1.1% (inactive)
19,COc1ccc(CCNC(=O)COC(=O)/C=C/c2cc(OC)c(OC)c(OC)c2)cc1OC,-0.4% (inactive)
20,CC1CCCC(C)N1C(=O)CSc1nc2ccccc2s1 (stereo not given),0.3% (inactive)
21,CC(C)(C)NC(=O)C(c1ccncc1)N(C(=O)Cn1nnc(-c2ccc(F)cc2)n1)c1ccccc1F (stereo not given),1.9% (inactive)
22,Oc1ccc(NCc2ccccc2OCc2ccccc2F)cc1,25% (inactive)

row,SMILES,inhibition
1,Cc1ccc(-c2nnc(SCC(=O)NNC(=O)COc3ccccc3C)n2C)cc1,3.3% (inactive)
2,O=C(CCc1c[nH]c2ccccc12)NCc1ccco1,-5.8% (inactive)
3,CCN1C(=O)/C(=C/C=C2/SCCN2C)SC1=S,27.6% (inactive)
4,COC(=O)CS(=O)(=O)c1cc([N+](=O)[O-])ccc1NC(=O)OC,13.9% (inactive)
5,CCn1c(SCC(=O)Nc2cc(OC)c(OC)c(OC)c2)nnc1-c1cccs1,0.1% (inactive)
6,CCOc1cc(NC(=S)NC)c(OCC)cc1NC(=O)c1ccco1,49.7% (inactive)
7,CCC(=O)NC(c1cccs1)c1ccc2cccnc2c1O (stereo not given),49.8% (inactive)
8,Cc1cc(N2CCN(C)CC2)nc2ccc(NC(=S)NCCCN3CCc4ccccc4C3)cc12,58.5% (active)
9,CCOC(=O)N1CCN(C(=O)CSCc2ccc(Br)cc2)CC1,1.1% (inactive)
10,COc1ccc(NC(=O)NS(=O)(=O)c2ccc(C)cc2)c(OC)c1,57.2% (active)
11,O=c1oc2c(CN3CCOCC3)c(O)ccc2c2ccccc12,0.8% (inactive)
12,N#CCC(=O)N/N=C/c1ccc(OC2CSC2)cc1,6.6% (inactive)
13,O=[N+]([O-])c1cccnc1N1CCCCC1,10.7% (inactive)
14,COC(=O)c1ccc(CSc2cc(C)c3cc(C)cc(C)c3n2)o1,-4.5% (inactive)
15,NS(=O)(=O)c1ccc(NCc2c(F)cccc2Cl)cc1,4.6% (inactive)
16,Cn1nnnc1NCc1ccc(Cl)cc1,-7.1% (inactive)
17,O=C(C/C=N/OCc1ccc(F)cc1Cl)c1cnc(-c2ccccc2)s1,-2.1% (inactive)
18,O=C(O)C1CC=CCC1C(=O)Nc1cccc(C(=O)N2CCCCC2)c1 (stereo not given),-20.1% (inactive)
19,c1ccc(-c2cc(-c3nc4ccccc4[nH]3)c3ccccc3n2)cc1,12.1% (inactive)
20,CCN(CC)c1ccc(/C=N/Nc2ccc(C)cc2)c(O)c1,-70.5% (inactive)
21,COC(=O)C(C(C)=O)C1=C/C(=N\S(=O)(=O)c2ccc(C)cc2)c2ccccc2C1=O (stereo not given),18% (inactive)
22,OCC(CO)(CO)N=Cc1cc(Br)ccc1O,27% (inactive)

row,SMILES,inhibition
1,COC(=O)c1cccc(C(=O)Nc2ccc(F)cc2)n1,2.8% (inactive)
2,CC1=CC(=O)C=C(C)C1=NOC(=O)c1cccc([N+](=O)[O-])c1,-3% (inactive)
3,Cc1cc(C)nc(-n2cc(C(=O)c3cc(F)ccc3O)cn2)n1,52.4% (active)
4,C=CCOc1c(Br)cc(CNc2ccc(NC(=O)C(C)C)c(OC)c2)cc1OCC,57.7% (active)
5,CCC(=O)Nc1ccc(NC(=S)NC(=O)Cc2ccccc2)cc1,6% (inactive)
6,CCOC(=O)c1c(C)oc2c1c(C(c1cccnc1)N1CCCCC1)c(O)c1ccccc12 (stereo not given),26.9% (inactive)
7,COCCNC(=O)Cn1cc2c(n1)CCC(C)C2 (stereo not given),4.1% (inactive)
8,O=C(Nc1ccccc1)c1ccc(NCCN2CCOCC2)c(S(=O)(=O)N2CCOCC2)c1,1.4% (inactive)
9,CCOCCn1c(=NC(=O)/C=C/c2ccccc2Cl)sc2cc(NC(C)=O)ccc21,2.9% (inactive)
10,O=C(NCC1CCCO1)C(c1ccc(F)cc1)N(CC1CCCO1)C(=O)c1ccc(-c2ccccc2)[nH]1 (stereo not given),-8.3% (inactive)
11,Cc1c(Nc2cc(N3CCCC(C)C3)c3nonc3c2[N+](=O)[O-])c(=O)n(-c2ccccc2)n1C (stereo not given),44.3% (inactive)
12,Fc1ccc(C2CCCCN2Cc2nc(CC3CC3)no2)cc1 (stereo not given),1.9% (inactive)
13,CCCCOc1ccc(Cc2c(COCC)[nH]c(=S)[nH]c2=O)cc1,-4.9% (inactive)
14,OCc1ccc(O)c2ncccc12,28.8% (inactive)
15,Cc1ncc(CC(=O)n2cc(C(=O)c3cc(F)ccc3O)cn2)s1,8.5% (inactive)
16,Cc1ccc(-n2[nH]c3c4c(ccc3c2=O)C(=O)c2ccccc2C4=O)cc1,13.1% (inactive)
17,O=C(CSc1ccc(-c2ccc(F)cc2)nn1)N1CCCc2ccccc21,13.5% (inactive)
18,CC(=O)C1=C(C)OC(N)=C(C#N)C1c1cccc([N+](=O)[O-])c1 (stereo not given),56.7% (active)
19,COc1ccc(NC(=O)c2ccco2)cc1N,58.3% (active)
20,Nc1ccc2c(c1)-c1ccccc1S(=O)(=O)N2,52.3% (active)
21,Cc1ccc(C)c(S(=O)(=O)N/N=C2/CCCc3ccccc32)c1,-29.2% (inactive)
